This passage reports binding signal results from article PMC7862700, “An all-to-all approach to the identification of sequence-specific readers for epigenetic DNA modifications on cytosine”.

What all share (assay): DAPPL (digital affinity profiling via proximity ligation, sequencing); 10 mM Tris-HCl pH 7.5, 50 mM NaCl, 1 mM DTT, 4% glycerol, room temperature, 30 min; GST-TFs on glutathione beads, 16-mer random dsDNA library, 0.1% formaldehyde crosslink after washing; high values mean tight binding
For assay [1], the target named is T1, FLI1 (Homo sapiens, UniProt Q01543 1-452).
T1 sequence: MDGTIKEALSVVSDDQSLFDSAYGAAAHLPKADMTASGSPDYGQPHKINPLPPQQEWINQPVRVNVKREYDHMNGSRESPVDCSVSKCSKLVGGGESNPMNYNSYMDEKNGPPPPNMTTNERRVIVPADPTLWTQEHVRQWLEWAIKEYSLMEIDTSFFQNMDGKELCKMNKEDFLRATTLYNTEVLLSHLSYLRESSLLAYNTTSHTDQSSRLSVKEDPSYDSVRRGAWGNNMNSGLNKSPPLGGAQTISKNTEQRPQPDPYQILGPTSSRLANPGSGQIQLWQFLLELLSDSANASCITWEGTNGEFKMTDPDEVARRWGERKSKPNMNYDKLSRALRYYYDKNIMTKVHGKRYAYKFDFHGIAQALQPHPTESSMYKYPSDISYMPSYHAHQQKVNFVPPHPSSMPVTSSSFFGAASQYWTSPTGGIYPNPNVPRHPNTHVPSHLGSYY
To be noted: protein: recombinant; tags: N-terminal GST; dsDNA, one strand shown. The essentials: (§1)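 Each value of binding signal is a hexamer's read frequency for a factor divided by the same hexamer's frequency in the tag-only sample. Barcoded, bead-captured GST fusions of human transcription factors made in yeast were pooled with that sample and incubated with 200 nmole of a random double-stranded 16-mer DNA library in Tris/NaCl/DTT/glycerol buffer at room temperature for 30 min. Washing, 0.1% formaldehyde crosslinking, proximity ligation, PCR and Illumina NextSeq500 sequencing followed.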

Assay [2] deals with T2, ELK1 (Homo sapiens, UniProt P19419 1-428).
T2 sequence: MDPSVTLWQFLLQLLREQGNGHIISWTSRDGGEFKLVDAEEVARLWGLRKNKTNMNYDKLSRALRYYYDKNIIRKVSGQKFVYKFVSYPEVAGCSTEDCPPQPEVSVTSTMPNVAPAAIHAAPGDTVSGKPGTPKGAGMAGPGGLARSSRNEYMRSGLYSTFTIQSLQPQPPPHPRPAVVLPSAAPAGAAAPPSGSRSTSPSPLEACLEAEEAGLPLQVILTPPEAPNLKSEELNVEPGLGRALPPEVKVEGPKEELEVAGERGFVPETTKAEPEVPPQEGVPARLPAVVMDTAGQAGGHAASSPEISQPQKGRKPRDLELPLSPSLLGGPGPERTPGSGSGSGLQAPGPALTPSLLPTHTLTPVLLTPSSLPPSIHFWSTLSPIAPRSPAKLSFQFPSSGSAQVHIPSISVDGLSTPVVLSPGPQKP
The settings on record: protein: recombinant; tags: N-terminal GST; dsDNA, one strand shown. The essentials:
as §1

In assay [3] the target is T3, GABPA (Homo sapiens, UniProt Q06546 1-454).
T3 sequence: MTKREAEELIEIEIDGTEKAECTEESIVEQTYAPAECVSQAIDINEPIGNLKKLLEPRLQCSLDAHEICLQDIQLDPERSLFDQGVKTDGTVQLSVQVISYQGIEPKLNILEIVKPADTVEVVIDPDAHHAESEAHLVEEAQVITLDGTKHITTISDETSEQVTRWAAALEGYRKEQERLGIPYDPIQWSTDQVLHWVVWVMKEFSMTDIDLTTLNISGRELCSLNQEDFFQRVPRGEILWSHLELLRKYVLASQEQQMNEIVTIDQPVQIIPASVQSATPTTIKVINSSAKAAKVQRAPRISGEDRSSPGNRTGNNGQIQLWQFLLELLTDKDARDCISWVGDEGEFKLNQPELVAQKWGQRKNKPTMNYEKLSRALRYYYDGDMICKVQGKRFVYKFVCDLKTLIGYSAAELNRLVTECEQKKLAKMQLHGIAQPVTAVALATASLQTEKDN
To be noted: protein: recombinant; tags: N-terminal GST; dsDNA, one strand shown. The method, boiled down:
as §1

Assay [4] concerns the target T4, ERG (Homo sapiens, UniProt P11308 1-479).
T4 sequence: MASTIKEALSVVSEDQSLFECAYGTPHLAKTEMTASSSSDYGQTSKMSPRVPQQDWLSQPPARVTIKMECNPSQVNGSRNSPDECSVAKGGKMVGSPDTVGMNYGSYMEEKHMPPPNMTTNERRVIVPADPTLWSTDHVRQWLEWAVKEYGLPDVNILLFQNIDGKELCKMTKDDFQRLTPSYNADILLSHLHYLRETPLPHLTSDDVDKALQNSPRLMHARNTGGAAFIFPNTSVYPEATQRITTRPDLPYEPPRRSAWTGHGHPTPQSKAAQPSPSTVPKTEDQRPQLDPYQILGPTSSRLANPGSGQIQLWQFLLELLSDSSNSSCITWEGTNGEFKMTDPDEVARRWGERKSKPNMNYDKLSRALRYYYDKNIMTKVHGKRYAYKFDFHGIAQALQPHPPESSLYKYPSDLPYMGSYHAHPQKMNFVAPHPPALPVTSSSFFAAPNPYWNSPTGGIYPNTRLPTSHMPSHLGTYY
The settings on record: protein: recombinant; tags: N-terminal GST; dsDNA, one strand shown. The method, boiled down:
as §1

In assay [5] the target is ELF1 (Homo sapiens, UniProt P32519 1-619). To be noted: protein: recombinant; tags: N-terminal GST; dsDNA, one strand shown. The method, boiled down: as §1
Sequence of ELF1 (P32519 whole entry): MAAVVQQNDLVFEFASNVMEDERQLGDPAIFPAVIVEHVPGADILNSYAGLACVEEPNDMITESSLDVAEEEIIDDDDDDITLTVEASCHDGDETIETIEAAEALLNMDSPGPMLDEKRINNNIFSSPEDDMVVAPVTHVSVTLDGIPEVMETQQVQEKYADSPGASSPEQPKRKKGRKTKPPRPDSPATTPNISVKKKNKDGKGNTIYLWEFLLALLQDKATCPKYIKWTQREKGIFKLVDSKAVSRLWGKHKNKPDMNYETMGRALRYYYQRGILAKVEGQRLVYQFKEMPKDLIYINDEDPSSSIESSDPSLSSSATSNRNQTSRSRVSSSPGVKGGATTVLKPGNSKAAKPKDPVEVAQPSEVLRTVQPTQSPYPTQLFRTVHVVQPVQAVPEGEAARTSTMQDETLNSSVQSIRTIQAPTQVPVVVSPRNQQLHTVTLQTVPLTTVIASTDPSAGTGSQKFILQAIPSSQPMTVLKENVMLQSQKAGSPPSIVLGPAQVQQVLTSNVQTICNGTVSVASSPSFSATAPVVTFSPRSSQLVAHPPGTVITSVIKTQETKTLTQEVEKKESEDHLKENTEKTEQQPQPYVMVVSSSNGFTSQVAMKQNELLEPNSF
Assay [6] has as its target T5, EHF (Homo sapiens, UniProt Q9NZC4 1-300).
T5 sequence: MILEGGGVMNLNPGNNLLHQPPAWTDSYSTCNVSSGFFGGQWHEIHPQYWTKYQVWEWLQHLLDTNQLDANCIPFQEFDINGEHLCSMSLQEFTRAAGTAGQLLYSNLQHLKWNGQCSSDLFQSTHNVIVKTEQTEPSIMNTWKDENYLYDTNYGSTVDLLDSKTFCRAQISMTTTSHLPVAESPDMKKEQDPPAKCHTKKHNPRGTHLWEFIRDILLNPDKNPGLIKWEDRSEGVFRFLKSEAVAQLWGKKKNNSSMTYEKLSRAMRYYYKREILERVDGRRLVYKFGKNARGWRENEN
The settings on record: protein: recombinant; tags: N-terminal GST; dsDNA, one strand shown. The essentials: as §1

For assay [7], the target named is SPI1 (Homo sapiens, UniProt P17947 1-270). To be noted: protein: recombinant; tags: N-terminal GST; dsDNA, one strand shown. The essentials:
as §1

For assay [8], the target named is SPIB (Homo sapiens, UniProt Q01892 1-262). The settings on record: protein: recombinant; tags: N-terminal GST; dsDNA, one strand shown. The method, boiled down: as §1
Sequence of SPIB (Q01892 whole entry): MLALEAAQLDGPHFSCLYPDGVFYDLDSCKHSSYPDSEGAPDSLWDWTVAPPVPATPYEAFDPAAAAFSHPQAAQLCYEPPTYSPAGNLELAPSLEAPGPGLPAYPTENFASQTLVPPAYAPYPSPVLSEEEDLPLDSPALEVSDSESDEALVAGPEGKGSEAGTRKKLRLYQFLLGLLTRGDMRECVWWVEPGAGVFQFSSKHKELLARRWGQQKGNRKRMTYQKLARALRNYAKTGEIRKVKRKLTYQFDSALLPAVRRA
The target in assay [9] is T6, ELK3 (Homo sapiens, UniProt P41970 1-407).
T6 sequence: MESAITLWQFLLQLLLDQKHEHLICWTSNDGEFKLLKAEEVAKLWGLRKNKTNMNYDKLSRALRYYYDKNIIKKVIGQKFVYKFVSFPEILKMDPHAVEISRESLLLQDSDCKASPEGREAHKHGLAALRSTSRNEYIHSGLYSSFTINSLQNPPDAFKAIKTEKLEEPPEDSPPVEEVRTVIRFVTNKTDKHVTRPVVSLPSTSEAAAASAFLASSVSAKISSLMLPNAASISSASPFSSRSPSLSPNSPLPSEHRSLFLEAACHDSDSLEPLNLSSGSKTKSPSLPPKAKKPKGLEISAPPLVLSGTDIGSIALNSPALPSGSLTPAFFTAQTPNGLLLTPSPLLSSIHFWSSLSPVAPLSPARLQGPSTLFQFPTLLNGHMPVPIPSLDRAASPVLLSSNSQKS
To be noted: protein: recombinant; tags: N-terminal GST; dsDNA, one strand shown. The essentials:
as §1

The target of assay [10] is T7, FEV (Homo sapiens, UniProt Q99581 1-238).
T7 sequence: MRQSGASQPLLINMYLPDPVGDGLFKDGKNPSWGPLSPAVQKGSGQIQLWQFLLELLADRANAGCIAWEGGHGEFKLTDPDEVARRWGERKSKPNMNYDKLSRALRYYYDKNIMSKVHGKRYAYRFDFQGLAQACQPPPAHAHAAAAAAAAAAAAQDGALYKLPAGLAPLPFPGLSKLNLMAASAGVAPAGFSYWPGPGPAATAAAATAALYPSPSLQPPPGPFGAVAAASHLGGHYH
The settings on record: protein: recombinant; tags: N-terminal GST; dsDNA, one strand shown. The essentials:
as §1

In assay [11] the target is ETV5 (Homo sapiens, UniProt P41161 1-510). To be noted: protein: recombinant; tags: N-terminal GST; dsDNA, one strand shown. The essentials: as §1
Sequence of ETV5 (P41161 whole entry): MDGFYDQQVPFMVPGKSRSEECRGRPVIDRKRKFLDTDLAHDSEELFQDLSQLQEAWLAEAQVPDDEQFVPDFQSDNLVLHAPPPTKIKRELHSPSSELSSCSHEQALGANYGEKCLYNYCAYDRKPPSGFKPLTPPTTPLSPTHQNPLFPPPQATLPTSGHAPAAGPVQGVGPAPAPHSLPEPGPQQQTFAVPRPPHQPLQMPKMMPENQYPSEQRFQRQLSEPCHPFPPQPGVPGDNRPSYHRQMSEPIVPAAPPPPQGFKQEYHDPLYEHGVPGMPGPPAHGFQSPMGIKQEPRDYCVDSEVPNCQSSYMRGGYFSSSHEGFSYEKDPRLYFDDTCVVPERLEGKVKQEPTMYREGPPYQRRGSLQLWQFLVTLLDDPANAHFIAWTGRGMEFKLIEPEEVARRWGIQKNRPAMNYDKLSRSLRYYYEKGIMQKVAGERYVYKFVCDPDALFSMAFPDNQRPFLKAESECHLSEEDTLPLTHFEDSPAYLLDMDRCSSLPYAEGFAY
Assay [12] has as its target HSF1 (Homo sapiens, UniProt Q00613 1-529). To be noted: protein: recombinant; tags: N-terminal GST; chain copies: 3; dsDNA, one strand shown. The method, boiled down: as §1
Assay [13] concerns the target ELF4 (Homo sapiens, UniProt Q99607 1-663). To be noted: protein: recombinant; tags: N-terminal GST; dsDNA, one strand shown. The essentials: as §1
Assay [14] deals with T8, ELK4 (Homo sapiens, UniProt P28324-2 1-405).
T8 sequence: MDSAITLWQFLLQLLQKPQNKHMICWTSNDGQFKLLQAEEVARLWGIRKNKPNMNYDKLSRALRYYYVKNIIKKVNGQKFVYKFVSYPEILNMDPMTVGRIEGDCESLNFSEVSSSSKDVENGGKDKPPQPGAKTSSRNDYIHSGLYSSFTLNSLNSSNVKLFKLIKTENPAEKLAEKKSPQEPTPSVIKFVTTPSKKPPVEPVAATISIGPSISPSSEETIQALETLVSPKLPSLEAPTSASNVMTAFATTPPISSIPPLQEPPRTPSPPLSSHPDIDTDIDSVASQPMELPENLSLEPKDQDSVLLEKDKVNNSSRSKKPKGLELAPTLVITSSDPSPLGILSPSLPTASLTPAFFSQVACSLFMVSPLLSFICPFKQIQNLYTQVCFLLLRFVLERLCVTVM
To be noted: protein: recombinant; tags: N-terminal GST; dsDNA, one strand shown. The essentials:
as §1

Assay [15] concerns the target T9, ETV2 (Homo sapiens, UniProt O00321 1-342).
T9 sequence: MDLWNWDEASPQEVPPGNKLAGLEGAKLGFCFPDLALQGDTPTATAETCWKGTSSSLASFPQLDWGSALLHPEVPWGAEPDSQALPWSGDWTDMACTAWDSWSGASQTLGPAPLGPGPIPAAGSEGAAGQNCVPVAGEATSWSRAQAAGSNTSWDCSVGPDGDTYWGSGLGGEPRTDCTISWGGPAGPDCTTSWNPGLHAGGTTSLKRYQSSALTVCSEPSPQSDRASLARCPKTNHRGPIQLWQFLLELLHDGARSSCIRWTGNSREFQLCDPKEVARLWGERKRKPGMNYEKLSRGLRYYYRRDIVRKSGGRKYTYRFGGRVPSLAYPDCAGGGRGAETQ
To be noted: protein: recombinant; tags: N-terminal GST; dsDNA, one strand shown. The method, boiled down: as §1

In assay [16] the target is T10, ELF3 (Homo sapiens, UniProt P78545 1-371).
T10 sequence: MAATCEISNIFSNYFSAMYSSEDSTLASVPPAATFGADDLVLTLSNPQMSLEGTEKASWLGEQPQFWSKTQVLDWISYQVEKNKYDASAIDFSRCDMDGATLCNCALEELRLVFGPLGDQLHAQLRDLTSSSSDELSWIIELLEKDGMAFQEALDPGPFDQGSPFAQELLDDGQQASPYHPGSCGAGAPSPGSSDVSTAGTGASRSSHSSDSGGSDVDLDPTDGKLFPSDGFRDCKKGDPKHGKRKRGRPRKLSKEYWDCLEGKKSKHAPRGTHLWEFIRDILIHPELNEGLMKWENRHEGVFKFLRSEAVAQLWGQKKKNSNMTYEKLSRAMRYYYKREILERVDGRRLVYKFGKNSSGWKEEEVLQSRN
To be noted: protein: recombinant; tags: N-terminal GST; dsDNA, one strand shown. The method, boiled down:
as §1

In assay [17] the target is CRX (Homo sapiens, UniProt O43186 1-299). The settings on record: protein: recombinant; tags: N-terminal GST; dsDNA, one strand shown. The essentials:
as §1

The target of assay [18] is ETV1 (Homo sapiens, UniProt P50549 1-477). The settings on record: protein: recombinant; tags: N-terminal GST; dsDNA, one strand shown. The method, boiled down: as §1
Sequence of ETV1 (P50549 whole entry): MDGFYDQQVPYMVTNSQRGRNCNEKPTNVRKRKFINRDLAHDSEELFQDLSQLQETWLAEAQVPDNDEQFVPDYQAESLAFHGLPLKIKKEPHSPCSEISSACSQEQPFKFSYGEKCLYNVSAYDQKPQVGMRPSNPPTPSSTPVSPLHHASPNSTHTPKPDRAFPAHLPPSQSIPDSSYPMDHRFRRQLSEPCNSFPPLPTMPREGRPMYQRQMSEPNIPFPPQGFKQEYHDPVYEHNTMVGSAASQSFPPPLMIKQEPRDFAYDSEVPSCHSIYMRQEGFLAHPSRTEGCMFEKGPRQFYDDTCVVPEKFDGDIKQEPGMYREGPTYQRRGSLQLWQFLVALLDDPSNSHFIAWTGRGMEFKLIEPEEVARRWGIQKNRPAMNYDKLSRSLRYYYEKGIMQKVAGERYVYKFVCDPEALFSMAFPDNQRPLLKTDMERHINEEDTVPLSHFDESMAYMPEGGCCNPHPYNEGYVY

Sequence of HSF1 (Q00613 whole entry): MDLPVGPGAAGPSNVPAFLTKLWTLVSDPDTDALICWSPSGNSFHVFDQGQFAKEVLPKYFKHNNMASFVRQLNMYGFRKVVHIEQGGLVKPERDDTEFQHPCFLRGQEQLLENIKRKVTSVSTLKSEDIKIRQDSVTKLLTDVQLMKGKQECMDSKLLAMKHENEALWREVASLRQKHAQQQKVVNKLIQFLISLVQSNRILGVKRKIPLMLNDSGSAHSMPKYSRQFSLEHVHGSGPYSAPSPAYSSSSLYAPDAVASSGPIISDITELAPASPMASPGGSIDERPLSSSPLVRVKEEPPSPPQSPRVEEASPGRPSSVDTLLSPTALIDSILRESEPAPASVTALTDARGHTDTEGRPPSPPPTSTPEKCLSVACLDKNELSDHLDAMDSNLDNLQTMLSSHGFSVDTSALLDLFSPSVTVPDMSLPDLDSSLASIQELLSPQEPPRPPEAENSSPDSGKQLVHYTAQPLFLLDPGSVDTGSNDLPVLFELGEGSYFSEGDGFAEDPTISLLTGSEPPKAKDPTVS
Sequence of ELF4 (Q99607 whole entry): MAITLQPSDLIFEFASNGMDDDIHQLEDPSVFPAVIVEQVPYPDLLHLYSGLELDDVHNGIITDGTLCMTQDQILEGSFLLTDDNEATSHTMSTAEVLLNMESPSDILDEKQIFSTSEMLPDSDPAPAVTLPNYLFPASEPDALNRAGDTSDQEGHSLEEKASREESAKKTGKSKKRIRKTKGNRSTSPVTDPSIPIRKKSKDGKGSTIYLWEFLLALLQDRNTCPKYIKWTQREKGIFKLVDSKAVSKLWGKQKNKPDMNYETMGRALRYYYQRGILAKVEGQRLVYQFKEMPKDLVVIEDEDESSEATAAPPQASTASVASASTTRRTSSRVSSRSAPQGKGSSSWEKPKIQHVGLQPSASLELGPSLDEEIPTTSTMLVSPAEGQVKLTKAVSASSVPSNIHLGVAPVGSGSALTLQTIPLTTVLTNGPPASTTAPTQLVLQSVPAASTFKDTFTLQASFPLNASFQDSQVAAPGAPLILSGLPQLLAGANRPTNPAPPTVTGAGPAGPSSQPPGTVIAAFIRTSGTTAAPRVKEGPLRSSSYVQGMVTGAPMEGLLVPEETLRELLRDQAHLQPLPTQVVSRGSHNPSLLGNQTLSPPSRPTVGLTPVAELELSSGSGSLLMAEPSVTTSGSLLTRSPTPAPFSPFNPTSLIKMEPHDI
Sequence of CRX (O43186 whole entry): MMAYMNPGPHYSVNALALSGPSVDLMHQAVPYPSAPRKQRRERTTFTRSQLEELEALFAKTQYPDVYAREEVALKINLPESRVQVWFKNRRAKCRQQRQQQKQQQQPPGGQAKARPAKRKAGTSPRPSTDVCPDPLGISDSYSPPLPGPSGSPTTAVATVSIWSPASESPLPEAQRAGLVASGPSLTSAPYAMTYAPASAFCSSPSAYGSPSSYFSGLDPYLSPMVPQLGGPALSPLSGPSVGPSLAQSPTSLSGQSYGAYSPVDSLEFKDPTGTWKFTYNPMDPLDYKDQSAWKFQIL

Regarding TAGTGT, the binding signal in assay [1] is 1.17 fold enrichment (6-mer frequency, TF over GST control); in assay [2] it was 1.16 fold enrichment (6-mer frequency, TF over GST control); in assay [3], 1.14 fold enrichment (6-mer frequency, TF over GST control); in assay [4] it was 1.02 fold enrichment (6-mer frequency, TF over GST control); in assay [5], 1.14 fold enrichment (6-mer frequency, TF over GST control); in [6], 1.11 fold enrichment (6-mer frequency, TF over GST control). The binding signal is 1.12 fold enrichment (6-mer frequency, TF over GST control) in assay [7]; 1.14 fold enrichment (6-mer frequency, TF over GST control) in assay [8]; 1.08 fold enrichment (6-mer frequency, TF over GST control) in assay [9]; 1.02 fold enrichment (6-mer frequency, TF over GST control) in [10]; 1.12 fold enrichment (6-mer frequency, TF over GST control) in [11]; 1.15 fold enrichment (6-mer frequency, TF over GST control) in [12]. The binding signal was 1.11 fold enrichment (6-mer frequency, TF over GST control) in assay [13]; 1.4 fold enrichment (6-mer frequency, TF over GST control) in assay [14]; 1.06 fold enrichment (6-mer frequency, TF over GST control) in [15]; 1.21 fold enrichment (6-mer frequency, TF over GST control) in [16]; 1.29 fold enrichment (6-mer frequency, TF over GST control) in [17]; 1.21 fold enrichment (6-mer frequency, TF over GST control) in [18].
